The whole screen tested about 290,000 compounds, of which about 50 (0.02%) were called active. For the sample, actives were picked, then their nearest neighbours and some compounds at random. Potency and affinity values are given separately. A number with no mark means an inactive call.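 How the source made its calls: active means displacement of at least 50% at 20 µM, with a fluorescence ratio check between 0.3 and a set limit; inactive means the rest.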

From PubChem BioAssay AID1817 (Sanford-Burnham Center for Chemical Genomics, 2009) come the findings set out here.

In the assay the target is E3 ubiquitin-protein ligase SIAH1 (Homo sapiens) (UniProt Q8IUQ4). Briefly: Siah-1 peptide-binding antagonists, primary screen, biochemical, fluorescence polarization, rhodamine-plectin, uHTS (AID 1817).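 Further: plate controls were Siah plus tracer with DMSO for no effect and tracer alone without Siah for full effect.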 Conditions: Siah-1 / rhodamine-plectin peptide fluorescence polarization; at 20 µM; hits give high values.
Sequence of E3 ubiquitin-protein ligase SIAH1 (Homo sapiens) (Q8IUQ4 whole entry, looked up): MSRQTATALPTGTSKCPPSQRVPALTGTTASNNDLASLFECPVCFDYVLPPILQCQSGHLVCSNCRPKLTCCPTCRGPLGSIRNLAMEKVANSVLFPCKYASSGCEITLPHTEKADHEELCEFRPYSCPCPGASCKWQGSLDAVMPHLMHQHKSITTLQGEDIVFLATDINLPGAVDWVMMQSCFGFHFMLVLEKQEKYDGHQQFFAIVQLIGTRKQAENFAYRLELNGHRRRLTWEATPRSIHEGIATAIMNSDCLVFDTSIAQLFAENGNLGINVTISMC
For the molecule `CCCCn1c(NS(=O)(=O)c2ccc(C)cc2)c(C(=O)OCC)c2nc3ccccc3nc21`, the displacement was 34.7%.
For the molecule `Cc1cc(C=O)c(C)n1C1CCCCC1`, the displacement is 2.7%.
Next, `CCOC(=O)c1c(NS(=O)(=O)c2ccccc2)n(CCCOC)c2nc3ccccc3nc12`: 67% (active); `Cc1ccc(N2C(=O)NC(=O)/C(=C\C=C\c3ccco3)C2=O)cc1`: 12.1%; `CCOC(=O)c1c(N)n(CCCOC(=O)c2ccco2)c2nc3ccccc3nc12`: 2.6%.
With `Cc1cccc(C)c1NC1=NCCCCS1`, the displacement was -1.2%.
Next, `O=C(O)C1C2CCC(O2)C1C(=O)Nc1ccc(F)c(F)c1` (stereo not given): 10.6%; `COc1ccc(NC(=O)N2CCC3(CC2)OCCO3)cc1`: -2.3%; `Cc1ccccc1-n1c(O)c(/C=N/N2CCOCC2)c(=O)[nH]c1=S`: 2.7%.
Consider `O=C1NC(=S)N(Cc2ccco2)C(=O)/C1=C\c1cccs1`, for which the displacement is 21.3%.
Next, `CC(C)c1ccc(N2C(=O)NC(=O)/C(=C/C=C/c3ccco3)C2=O)cc1`: 51.8% (active).
To `CCCCn1c(NC(=O)c2ccco2)c(C(=O)OCC)c2nc3ccccc3nc21` belongs 4.9%.
Next, `C=C1C(=O)O[C@@H]2C[C@@H](C)[C@@H]3C=CC(=O)[C@@]3(C)[C@@H](O)[C@H]12`: 4.7%; `C=C1C(=O)O[C@@H]2C[C@@H](C)[C@H]3C=CC(=O)[C@]3(O)C[C@@H]12`: 51.6% (active); `C=C1C(=O)O[C@H]2C[C@@H](C)[C@@H]3C=CC(=O)[C@@]3(C)C[C@H]12`: 12.6%.
Turning to `COCCCn1c(N)c(C(=O)OCCOC)c2nc3ccccc3nc21`, the displacement is 2.9%.
To `CCCCCn1c(NC(=O)c2ccco2)c(C(=O)OCC)c2nc3ccccc3nc21` belongs 64.6% (active); to `CCCC12CN3CCN(C1)CC(CCC)(C3)C2=O`, 8.2%; to `CC(C)c1ccc(N2C(=O)NC(=O)/C(=C\C=C\c3ccco3)C2=O)cc1`, 14.6%.
For `O=[N+]([O-])c1ccc(N2CCNCC2)cc1NCc1ccco1`, the displacement was -3.7%.
